# A selection: hits, their analogues and other compounds. The true share with any hit is near 3.9%.
# HSF1 inhib: HSF1 inhibitors in luciferase reporter cells, primary screen, cell-based, NIH3T3, luminescence; NIH3T3-HGL HSE-luciferase, MG132-induced, luminescence 8 h; hits give low values; activity change, negative = inhibition, % at 7.5 µM (by protocol); 300,000 tested, 0.77% active; AID 2098, 2009;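 active = more than half of replicate wells show activity change below -50%, luminescence cut by over half; inconclusive = some wells, but at most half, below -50%; inactive = no replicate well below -50%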;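 note: luciferase reports HSF-1 transcriptional activity via heat shock element; 0% = median of DMSO wells and -100% = zero luminescence signal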
# Wnt act: Wnt/beta-catenin pathway activators, primary screen, cell-based, plate reader, single point. Wnt/beta-catenin reporter cell assay, activator. activation, % at 9.35 µM. 300,000 tested, 1.2% active. AID 743398, 2014; in the data active = activation above about 30%, passing the limit was not always enough; inconclusive = no clear call, values can overlap the other calls;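 note: 0% = neutral control wells and 100% = positive control wells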
# MITF TRPM1 HTS: activators of MITF-driven TRPM1 promoter reporter, primary screen, cell-based, SK-MEL-5, luciferase, single point. SK-MEL-5 TRPM1-promoter luciferase, 24 h; % of positive control, neutral wells = 0. activation, % at 12.5 µM. 300,000 tested, 0.75% active. AID 588334, 2011;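 active = mean activation of at least 80% with every replicate also reaching 80%; inconclusive = mean reaches 80% but some replicate falls short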;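 note: 0% = neutral control wells and 100% = parthenolide positive control wells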
# esBAF inh: Bmi1 luciferase reporter increase in mESCs, primary screen, esBAF inhibitor project, mouse ES cells, Bmi1 luciferase knock-in, single point; 24 h; 100% = twice the neutral-well signal; reporter increase, % at 12.5 µM; 350,000 tested, 2% active; AID 602393, 2012; in the data active = activation above about 40%; inconclusive = no clear call, values can overlap the other calls;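 note: 0% = median of the plate's neutral control wells and 100% = double that signal; a rise in the Bmi1 reporter signal indicates esBAF inhibition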
# HSF1 activator: HSF-1 activators, primary screen, NIH3T3-HGL cells, MG132 stress, luminescence, single point; activation, % at 9 µM; NIH3T3-HGL HSF-1 luciferase reporter, 8 h; 100% = twice DMSO control signal; 300,000 tested, 1.7% active;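 active = mean replicate activation of at least 50% with a set share of replicates each reaching 50%; inconclusive = only one of those two conditions met; inactive = mean below 50% and too few replicates reaching it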;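 note: 0% = median of the neutral control wells and 100% = twice that signal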
# * marks the source's active call; other numbers are inactive results; ? = inconclusive; nt = no result shown.
SMILES,HSF1 inhib,Wnt act,MITF TRPM1 HTS,esBAF inh,HSF1 activator
CCOC(=O)c1c[nH]n(-c2ccccc2)c1=O,0,-1,2,18,15
CC(C)NC(=O)Nc1ccc2c(c1)CC(=O)N([C@H](C)CO)C[C@@H](C)[C@H](CN(C)S(=O)(=O)c1cccs1)O2,nt,nt,nt,-8,nt
C[C@@H]1CCCCO[C@H](CN(C)C)[C@@H](C)CN([C@H](C)CO)C(=O)c2cc(NC(=O)Cc3ccccc3)ccc2O1,nt,nt,nt,-6,nt
CCOc1nc(N2CCOCC2)nc(C)c1[N+](=O)[O-],-8,33*,-6,4,-3
C[C@@H]1CCCCO[C@H](CN(C)C(=O)CCC(F)(F)F)[C@H](C)CN([C@@H](C)CO)C(=O)c2cc(NC(=O)Nc3ccc4c(c3)OCO4)ccc2O1,nt,nt,nt,12,nt
COc1ccc(CCN2C(=S)N(C)C(=O)C2CC(=O)Nc2ccc(OC)cc2)cc1 (configuration not stated),11,-6,18,-2,1
O=C(N/N=C/c1ccc[nH]1)c1sc2ccccc2c1Cl,-4,1,6,55*,-2
Clc1ccc(-c2nnc(SCc3nc4ccccc4[nH]3)o2)c(Cl)c1,45,0,-13,7,75*
O=C(/C=C\c1ccccc1)Nc1nccs1,-1,39*,34,nt,25
CCOC(=O)Cc1csc(NC(=O)Cc2cccs2)n1,8,nt,nt,8,6
O=C(Nc1ccc(CN2CCOCC2)cc1)c1ccc(-c2cccc([N+](=O)[O-])c2)o1,-1,-2,13,3,5
O=C1CC(c2ccccc2)=Nc2ccccc2N1,-19,2,12,12,-31
COc1ccc(C(=O)CN2C(=O)c3ccccc3S2(=O)=O)cc1,-65*,-4,nt,nt,-68
O=[N+]([O-])c1nn(-c2ccc3c(c2)OCCO3)n(O)c1=Nc1ccccc1,-89*,-11,-85,nt,-91
COc1ccccc1CNC(=O)C[C@@H]1CC[C@@H]2[C@H](COC[C@@H](O)CN2Cc2ccc3c(c2)OCO3)O1,nt,nt,nt,4,nt
CC(=O)Nc1ccc(NC(=O)c2c([N+](=O)[O-])cnn2C)cc1,0,0,9,-3,3
Cc1ccc(C(=O)CSc2nnc(C3CC3)n2C2CC2)s1,nt,25,nt,46*,nt
CCOc1ccc(-c2nnn(CC(=O)Nc3cccc(OC)c3)n2)cc1OCC,2,33*,-9,0,15
Cc1cccc(/N=C/c2sc3ccccc3c2O)n1,4,46*,27,16,13
COCCCNC(=O)C1CCN(C(=O)c2oc3cc4sc(N(C)C)nc4cc3c2C)CC1,14,15,?,49*,-4
CCC(=O)Nc1ccccc1C(=O)OCC(=O)c1ccccc1,35,nt,66,-18,79*
CC(OC(=O)CN1C(=O)c2ccccc2C1=O)C(=O)NC1CCCC1 (configuration not stated),-5,1,-7,-4,-4
COc1ccc(C(=O)COC(=O)C2CCN(S(=O)(=O)c3cccc4cccnc34)CC2)cc1,-3,-2,9,nt,-7
CNC(=O)C1C(=S)NC(N)=C(C#N)C1c1ccccc1 (configuration not stated),-72*,14,nt,-8,-75
CCn1c(CNc2cccc(Cl)c2)nnc1SCC(=O)OC1CCCCC1,22,13,-9,-8,27
SMILES,HSF1 inhib,Wnt act,MITF TRPM1 HTS,esBAF inh,HSF1 activator
CNC(=O)c1ccccc1C1(O)c2ccccc2CCc2ccccc21,nt,1,nt,nt,nt
CCC(C(=O)OCC(=O)Nc1cc(Cl)ccc1Cl)c1ccccc1 (configuration not stated),-66*,nt,-13,nt,-74
CCC(=O)C1CCCN(C(=O)CCc2nnc(-c3ccc(C(C)=O)s3)o2)C1 (configuration not stated),22,22,49,83*,28
Cc1ccc(N=c2c([N+](=O)[O-])nn(-c3ccccc3)n2O)c(C)c1,19,-3,21,67*,43
C=CCNc1nnnc2c1sc1nc(N3CCOCC3)c3c(c12)CCCC3,-68*,-1,13,-7,-75
CCCN(C)C[C@@H]1Oc2cc(C#C[C@H](C)O)ccc2S(=O)(=O)N([C@@H](C)CO)C[C@@H]1C,nt,nt,nt,0,nt
CCOP(=O)(OCC)c1nc(-c2ccccc2Cl)oc1N1CCOCC1,-4,-6,18,nt,5
COc1ccc(-c2cc(C(=O)N3CCCCCC3)no2)cc1OC,16,17,nt,71*,44
CCOc1ccc2nc(SCC(=O)c3ccccc3)sc2c1,22,8,60,47*,37
C=CCNc1nc(-c2ccc(OC)cc2OC)cs1,-1,nt,78,55*,16
Cc1ccc(C)c2[nH]c(=O)c(CN(CC3CCCO3)C(=S)NCc3ccco3)cc12 (configuration not stated),9,-1,-9,-4,9
O=C(Nc1cc2c(cc1Cl)OCCO2)c1ccco1,11,nt,nt,36,14
CCCN(C)C[C@@H]1Oc2cc(-c3ccccc3)ccc2S(=O)(=O)N([C@H](C)CO)C[C@@H]1C,nt,nt,nt,-4,nt
COCCCN(C(=O)c1ccccc1)c1nc(-c2ccc(OC)cc2)cs1,1,-2,nt,-2,5
Cc1nc(/C(N)=N/OC(=O)Cc2ccccc2)no1,19,-1,5,nt,57*
CCOc1ccccc1/C=N/Nc1ccccc1[N+](=O)[O-],0,nt,72,54*,8
C[C@@H]1CCCCO[C@@H](CN(C)Cc2ccccc2)[C@@H](C)CN([C@@H](C)CO)C(=O)c2cc(NS(=O)(=O)c3cn(C)cn3)ccc2O1,nt,nt,nt,-6,nt
O=C(N[C@@H]1CC[C@@H](CCNS(=O)(=O)c2ccc(Cl)cc2)O[C@H]1CO)c1cccnc1,nt,nt,nt,-1,nt
c1ccc(Cn2nnnc2C(c2cccs2)N2CCCCCC2)cc1 (configuration not stated),0,-3,0,1,22
O=c1[nH]c(CSc2nc3ccccc3[nH]2)nc2c1cnn2-c1ccccc1,9,-1,13,nt,24
Oc1ccccc1N=Nc1nc(-c2ccccc2)c(-c2ccccc2)[nH]1,54,nt,-80,-57,71*
COc1ccccc1C(=O)NC(=S)Nc1ccc(NC(=O)c2ccco2)cc1,-12,6,10,27,-11
O=C(/C=C/Nc1cccc([N+](=O)[O-])c1)c1cccs1,-5,nt,nt,73*,-9
CN(C(=O)OC(C)(C)C)c1ccc(-c2nc3ccccc3s2)cc1,-93*,-20,-94,-80,-94
CCc1nc2oc3ccccc3c(=O)c2c(=O)n1-c1ccccc1,nt,53*,35,30,nt
Cn1cnnc1SC1c2cccc3cccc(c23)C1NS(=O)(=O)c1ccccc1 (configuration not stated),6,-4,4,nt,24
CCOC(=O)Cc1cc(=O)c2cc(C)ccc2[nH]1,-68*,1,0,1,-73
